The whole screen tested about 330,000 compounds, of which about 7,700 (2.3%) were called active. Not shown: some 26% with an inconclusive outcome. What follows is part of a selection rich in actives, with near analogues and random picks from the rest. A number with no mark means an inactive call. Calls follow the shape of the dose curve; as a rule, active = well fitted inhibition curve with a large enough effect; inconclusive = small, poorly fitted or top-dose-only effect, or effect the other way; inactive = flat fitted curve, though single readings scatter.
test: qHTS screen for small molecules that inhibit ELG1-dependent DNA repair in human embryonic kidney (HEK293T) cells expressing luciferase-tagged ELG1; conditions: HEK293T ELG1-luciferase reporter, luminescence, 16 h, DNA damage induced by 5-fluorouridine; series mostly up to 46.1 µM; activity change, negative = inhibition: at the top concentration; also: nearly all actives have a fitted effect of over 55% in size
Procedure, shortened: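 Cells (2,000 per well) received 5-fluorouridine plus test compound or DMSO and were incubated 16 hr at 37 °C, 5% CO2. Luciferase activity was read by luminescence 30 min after ONE-Glo addition; signal suppression marked inhibition of damage-induced ELG1 function.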
% is scaled to controls: 0 for no effect and ±100 for the full control effect; potency is read from the fitted curve at half-maximal effect.

SMILES | activity change, negative = inhibition [%] | Potency
CNC[C@H](CC1CCCCC1)NC[C@H](NCCC1CCCC1)[C@H](C)O | 16.8 | –
COCCn1cnc2c1c(=O)n(Cc1ccc(Br)cc1)c(=O)n2Cc1ccccc1 | -9.32 | –
CCS(=O)(=O)Nc1ccc(C2=NN(S(=O)(=O)c3ccc(F)cc3)C(c3ccco3)C2)cc1 (stereo not given) | – | 20.6 µM (active)
COc1ccc(NC(=O)CSc2nnc(-c3cccs3)n2Cc2ccco2)cc1OC | – | 20.6 µM (active)
CCn1nc(C)c(CNC(=O)C2CCC(=O)N(Cc3cccc(F)c3)C2)c1C (stereo not given) | -6.48 | –
CCOC(=O)c1cnc2[nH]c3ccccc3n2c1=O | 4.07 | –
Cc1[nH]c(=O)c(C(=O)/C=C/c2ccccc2)c2c1CCCC2 | – | 8.2 µM (active)
O=C(c1cc2ccccc2o1)N1CCN(Cc2ccccc2)CC1 | 10.9 | –
N#Cc1cc([N+](=O)[O-])ccc1NC(=O)COC(=O)c1cnccn1 | -9.45 | –
COc1cccc(C(=O)Nc2ccc(N3CCN(C(=O)c4ccco4)CC3)cc2)c1 | – | 13 µM (active)
CCOC(=O)c1c(-c2ccc(C)cc2)csc1/N=C(\C)C1=C(O)c2ccccc2C1=O | – | 7.3 µM (active)
CCc1nnc(NC(=O)CSc2nc3c(c(=O)n2-c2ccccc2OC)SCC3)s1 | – | 20.6 µM (active)
CCOc1ccc(-n2c(SCC(=O)OC)nc3sc4c(c3c2=O)CCN(C)C4)cc1 | 7.61 | –
Cc1ccc(-c2cc(C(=O)NC3CCN(Cc4ccccc4)CC3)c3ccccc3n2)cc1 | 11.4 | –
COc1ccc(NC(=O)c2sc(N)nc2-c2ccccc2)cc1 | -2.97 | –
CC(NC(=O)COC(=O)CCC(=O)c1ccc(Cl)cc1)c1ccccc1 (stereo not given) | 2.29 | –
COc1ccc(Cc2nnc(SCC(=O)N(c3ccccc3)C(C)C)n(N)c2=O)cc1 | 0.731 | –
CCc1cccc(C)c1NS(=O)(=O)c1cc(Br)cnc1N | 14.3 | –
Cc1ccc(C(=O)NCCNC(=O)c2cnccn2)cc1 | -0.272 | –
Cc1[nH]c2ccccc2c1CCN(Cc1cccs1)C(=S)NC(C)(C)C | 12.2 | –
O=C(CN1C(=O)NC2(CCCC2)C1=O)Nc1cc(C(F)(F)F)ccc1N1CCOCC1 | 0.372 | –
CC1(C)CC(=O)C=C(c2ccc(Cl)c(C(F)(F)F)c2)C1 | 12.4 | –

SMILES | activity change, negative = inhibition [%] | Potency
C#CCOc1ccccc1/C=C1/C(=O)ON=C1C | 6.14 | –
COc1ccc(OCCC(=O)c2ccc(OC)cc2)cc1 | 4.01 | –
CC(=O)c1ccc(N2CCN(C(=O)CCc3ccccc3)CC2)cc1 | 6.73 | –
CC(=O)c1cccc(NC(=O)C2CCN(C(=O)c3ccccc3Cl)CC2)c1 | -26 | –
Cc1ccc(Nc2nc(N)nc(CN3CCN(Cc4ccccc4)CC3)n2)cc1Cl | -19.9 | –
COc1ccccc1NC(=O)C1=C(C)NC(=O)NC1c1ccc(C)s1 (stereo not given) | 4.16 | –
Cc1ccc(N(Cc2ccccc2O)C(=O)c2ccccc2F)cc1 | -6.48 | –
COc1ccc2ccccc2c1/C=N/NC(=O)c1cc(C)[nH]n1 | -0.422 | –
C=CCn1c(SCC(=O)Nc2nc3ccccc3s2)nnc1-c1ccccc1O | -15.9 | –
CS(=O)(=O)N1CCN(C(=O)c2cc3ccccc3oc2=O)CC1 | 9.01 | –
CC(OC(=O)CCCc1c[nH]c2ccccc12)C(=O)Nc1ccc(S(N)(=O)=O)cc1 (stereo not given) | 3.33 | –
O=C(NCCS(=O)(=O)N1CCN(c2ccccc2F)CC1)c1ccc(Br)o1 | -0.534 | –
Cc1cccn2c(CNCC(C)Oc3cccnc3)c(C(=O)N3CCOCC3)nc12 (stereo not given) | 17.3 | –
c1ccc2c(c1)OCC(CNc1ncnc3nc[nH]c13)O2 (stereo not given) | -16.6 | –
COC(=O)c1cc2nc(-c3ccccc3)cc(C(F)(F)F)n2n1 | 1.13 | –
O=c1oc(-c2ccccc2NS(=O)(=O)c2ccc(Cl)cc2)nc2ccccc12 | – | 14.6 µM (active)
COc1ccc(CCNC(=S)N2CCN(S(=O)(=O)c3ccc(F)cc3)CC2)cc1 | 15.3 | –
COc1ccc2[nH]c(C(=O)N3CCN(C)CC3)c(C)c2c1 | 15.2 | –
CC[C@]12c3[nH]c4cc(CCC(=O)N(C)C)ccc4c3CCN1C(=O)[C@@H](CC(=O)NCCCn1ccnc1)C[C@@H]2C(=O)N1CCN(C(=O)C2CC2)CC1 | 20.4 | –
NS(=O)(=O)c1ccc(NC(=O)COC(=O)c2c3c(nc4ccccc24)/C(=C\c2ccc4c(c2)OCO4)CCC3)cc1 | – | 20.6 µM (active)
COc1ccc(C(=O)NC(=S)Nc2ccccc2N2CCN(S(C)(=O)=O)CC2)cc1OC | – | 14.6 µM (active)
O=C1/C(=C\c2cccnc2)CN(Cc2ccccc2)C/C1=C\c1cccnc1 | – | 3.66 µM (active)

SMILES | activity change, negative = inhibition [%] | Potency
COC(=O)c1cccc(C(=O)N2CCC(CCC(=O)NCc3ccc(F)cc3)CC2)c1 | -2.27 | –
O=C(NNS(=O)(=O)c1c(F)cc(F)c(Cl)c1F)C12CC3CC(CC(C3)C1)C2 | -2.47 | –
Cc1cc(C)c(S(=O)(=O)n2cc(C(C)C(N)C(=O)O)c3ccccc32)c(C)c1 (stereo not given) | 5.41 | –
CCC(=O)Nc1ccc(S(=O)(=O)Nc2c(NC)c3ccccc3oc2=O)cc1 | -11.8 | –
Cc1ccc2c(c1)C(c1ccccc1)N(C(=O)c1ccc(F)cc1)CC(=O)N2 (stereo not given) | -4.96 | –
O=C(Nc1ccccc1-c1nnn(CC(=O)N2CCN(c3ccccc3)CC2)n1)c1cccs1 | – | 23.1 µM (active)
CCc1ccc(Nc2n[n+](-c3ccccc3)c(-c3cccc(Cl)c3Cl)s2)cc1 | -28.7 | –
COc1cc(SC)ccc1C(=O)N(Cc1ccccc1)c1ccccc1 | -10.4 | –
Cc1ccccc1NC(=O)CSC1=NCCN1 | -0.143 | –
Cn1c(=O)c2sccc2n(Cc2ccc(Br)cc2)c1=O | 16.2 | –
CC(Oc1ccc(Cl)cc1Cl)C(=O)/C=C/N(C)C (stereo not given) | 2.25 | –
O=C(NC1CCN(Cc2ccccc2)CC1)c1c(F)cccc1F | 18.7 | –
Cc1ccc(OCCNC(=O)CN2C(=O)NC3(CCCC3)C2=O)cc1 | 1.29 | –
Cc1nc2ccccc2c(=O)n1Cc1ccc([N+](=O)[O-])cc1 | 3.4 | –
O=C(CN1C(=O)c2ccccc2S1(=O)=O)N1CCc2ccccc21 | – | 20.6 µM (active)
COc1ccccc1C(=O)NCC(=O)NCCSc1ccc(Br)cc1 | 0.299 | –
CCOc1ccc(-n2c(O)c(/C=N/Nc3nnc(C)c(=O)[nH]3)c3ccccc3c2=O)cc1 | -3.75 | –
Cc1cccc(C)c1Nc1nnc(SCC(=O)NCCCN2CCCC2=O)s1 | -6.62 | –
Cc1ccc(C(CC(=O)O)NC(=O)c2ccc(S(=O)(=O)N3CCCC3)cc2)cc1 (stereo not given) | 1.12 | –
CCC(C)Sc1nc2c(c(=O)[nH]c(=O)n2C)n1CC(O)COc1cccc2ccccc12 (stereo not given) | – | 8.2 µM (active)
COc1ccccc1N1CCN(S(=O)(=O)c2ccc3c(c2)NC(=O)CS3)CC1 | -2.54 | –

— PubChem BioAssay AID504467 (National Center for Advancing Translational Sciences (NCATS), 2011)
